# High-throughput results deposited in PubChem by National Center for Advancing Translational Sciences (NCATS).
# Most compounds without a hit are left out; they make up all but 9.4% or so of the library.
# Rab9 promoter act = activates the Rab9 promoter | 320,000 tested, 2.8% active | Huh7 Rab9 promoter-luciferase reporter, luminescence, 24 h | Potency, µM (highest dose often 9.22 µM), without a hit: top-dose activation, negative = inhibition, actives largely listed as activators; further: % of control where 0% means no effect; nearly all actives have a fitted effect of over 60% in size
#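 Steps: seed 1500 Huh7 Rab9-luc cells per well, rest 2 h at 37 °C; add compound in DMSO; incubate 24 h; add luciferase reagent, 10 min ambient; read luminescence.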
# SMN2 splice enh = increases expression of the SMN2 splice variant; 210,000 tested, 2.8% active; AID 1458; Potency, µM (series often up to 46.1 µM), without a hit: at the top dose activity change, positive = activation, hits mostly activators; HEK293 SMN2-luciferase splicing reporter, luminescence, 30-36 h; further: % of control where 0% means no effect; nearly all actives have a fitted effect of over 55% in size
#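 HEK293 cells carry an SMN2 […]–luciferase reporter in which exon 7 inclusion puts luciferase in frame. Cells were plated 10-12 h before compound addition, then incubated 30-36 h at 37C. ONE-Glo luminescence was read; sodium butyrate at 4.5 mM final served as control.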
# ELG1 DNA repair = inhibitors of ELG1-dependent DNA repair in HEK293T cells. Potency, µM (doses to about 46.1 µM), for inactives: at the top dose activity change, negative = inhibition, usual class: inhibitors. HEK293T ELG1-luciferase reporter, luminescence, 16 h; DNA damage induced by 5-fluorouridine. 330,000 tested, 2.3% active; further: on the % scale 0 is the no-effect control and ±100 the full control effect; nearly all actives have a fitted effect of over 55% in size
#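 In this reporter screen, reduction of luminescence relative to DMSO vehicle indicated activity. Compounds and 5-fluorouridine were added together to 2,000 cells per well, incubated for 16 hr at 37 °C, then developed with ONE-Glo.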
# FLuc counter = firefly luciferase modulation, counter-screen for miR-21 project | P08659 | purified FLuc, Km substrates, luminescence inhibition | Potency, µM (doses to about 57.5 µM), for the others: at the highest dose activity change, negative = inhibition, most hits filed as inhibitors | 360,000 tested, 6.9% active | AID 588342;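 further: plate controls were vehicle for no effect and reference inhibitor for full effect; nearly all actives have a fitted effect of over 55% in size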
# Target sequence (P08659 whole entry, looked up): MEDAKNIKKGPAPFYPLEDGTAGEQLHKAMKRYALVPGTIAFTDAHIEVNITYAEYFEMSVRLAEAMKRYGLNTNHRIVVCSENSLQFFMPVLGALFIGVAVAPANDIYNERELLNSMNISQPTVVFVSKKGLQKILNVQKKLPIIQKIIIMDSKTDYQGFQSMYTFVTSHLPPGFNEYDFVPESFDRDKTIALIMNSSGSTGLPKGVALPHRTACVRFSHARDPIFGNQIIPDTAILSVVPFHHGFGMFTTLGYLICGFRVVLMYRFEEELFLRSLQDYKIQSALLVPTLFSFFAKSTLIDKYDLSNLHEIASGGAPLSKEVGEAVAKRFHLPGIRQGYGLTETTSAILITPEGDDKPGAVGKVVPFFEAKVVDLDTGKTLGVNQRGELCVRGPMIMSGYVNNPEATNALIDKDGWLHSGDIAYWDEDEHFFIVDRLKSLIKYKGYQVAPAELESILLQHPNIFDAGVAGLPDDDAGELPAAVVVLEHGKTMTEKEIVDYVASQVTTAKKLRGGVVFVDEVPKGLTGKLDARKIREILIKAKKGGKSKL
#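 Biochemical qHTS of compounds, final roughly 60 µM downward over six points, against 10 nM purified firefly luciferase using Km concentrations of substrates (10 uM D-luciferin, 10 uM ATP) in Tris acetate pH 7.5 buffer; luminescence output.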
# NPC1 promoter act = activates the NPC1 promoter. Huh7 NPC1 promoter luciferase reporter, 24 h. Potency, µM (series often up to 9.22 µM), for the others: top-dose activation, usual class: activators. 320,000 tested, 2.4% active. AID 485313; further: % of control where 0% means no effect; nearly all actives have a fitted effect of over 60% in size
#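 Compounds in DMSO were transferred onto Huh7 NPC1-luciferase reporter cells pre-incubated 2 h; after 24 h at 37 °C, Amplite reagent was dispensed and luminescence recorded 10 min later.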
# ELG1 genotox = genotoxicity induction in ELG1-luciferase HEK293T cells. HEK293T ELG1-luciferase reporter, luminescence, 16 h. Potency, µM (series often up to 46 µM), for the others: at the top dose activity change, positive = activation, usual class: activators. 330,000 tested, 1.3% active. AID 504466; further: % of control where 0% means no effect; nearly all actives have a fitted effect of over 60% in size
#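 After overnight (16 hr) compound treatment at 37 °C, ELG1-luciferase HEK293T cells were lysed with ONE-Glo; luminescence quantified 30 min later at room temperature.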
# * marks the source's active call; other numbers are inactive results; ? = inconclusive; . = not tested or not shown; [ ] = dose if it differs, or a comment. The call rests on the fitted dose curve; in most records, active means well fitted curve in the direction sought with a large enough effect; inconclusive means small, poorly fitted or top-dose-only effect, or another doubt; inactive means no such curve, though single readings can be large; an effect the other way counts as inactive or inconclusive. Potency means the concentration at half of the fitted maximal effect.
SMILES,Rab9 promoter act,SMN2 splice enh,ELG1 DNA repair,FLuc counter,NPC1 promoter act,ELG1 genotox
CCOC(=O)COc1cc(C)c(Cl)cc1C(=O)c1ccn2nc(-c3ccc(OC)cc3)cc2n1,.,2.8%,.,?,.,.
Cc1cccc(CCNC(=O)CCc2c(C)nc3c(c(C)nn3-c3ccccc3)c2C)c1,.,4.6%,.,-17.2%,.,.
CCOC(=O)c1ccc(CN(Cc2ccc(F)cc2)S(=O)(=O)c2ccc(F)c(C(=O)Nc3c(C)cccc3C)c2)cc1,.,.,.,-5.7%,.,.
Cc1ccc(C)c(NS(=O)(=O)c2cc3c(cc2Cl)NC(=O)CO3)c1,.,.,.,1.6%,.,.
COc1ccc(-c2oc3ncn4nc(COc5ccc(Cl)cc5)nc4c3c2-c2ccc(OC)cc2)cc1,.,1.8%,.,1.3%,.,.
Cc1ccc(C(=O)NCC(=O)OCc2cc(=O)n3c(C)csc3n2)cc1,.,.,.,-11.9%,.,.
Cc1ccc(NC(=O)c2c(C)oc3ccc(O)c(CN4CCCCCC4)c23)cc1,.,-7.1%,.,-3.2%,.,.
O=c1cccc2n1Cc1cc3ccccc3nc1-2,2.82µM*,12.6µM*,?,19µM*,3.16µM*,20.6µM*
CC(C)c1ccc(/C=N/Nc2ccc(C(=O)O)cc2)cc1,-23.2%,-70.7%,?,0.19µM*,-23.0%,?
O=C(O)c1cccc(NS(=O)(=O)/C=C/c2ccccc2)c1,-0.9%,9.8%,15.5%,-1.4%,1.8%,-1.9%
CCc1ccc(NC(=O)COc2cccc(-n3cnnn3)c2)cc1,-2.9%,.,12.8%,19µM*,-1.6%,4.0%
Cc1ccc(NC(=O)c2ncoc2-c2ccco2)cc1Cl,.,.,.,10.7µM*,.,.
Cc1ccc(/C=C/C(=O)Nc2ccncc2)o1,1.7%,2.0%,12.0%,16.9µM*,3.8%,3.3%
CCN(CC)C(=O)c1ccc(-c2nnc(Nc3cccc(O)c3)c3ccccc23)cc1,-2.2%,.,?,-15.5%,6.4%,-15.5%
Cc1cc(C)nc(Nc2n[nH]c(-c3ccccc3C)n2)n1,1.78µM*,11.2µM*,?,9.53µM*,2µM*,20.6µM*
Cc1ccc(C2=NN=C(NC(=O)C(F)(F)F)SC2)cc1,0.794µM*,.,?,16.9µM*,1.41µM*,?
Cc1ccc(-c2nn(C)c(=O)c3ccccc23)cc1CNC(=O)c1ccccc1,-2.7%,.,16.4µM*,2.2%,2.7%,-0.7%
CN1CCN(C2=C(Cl)C(=O)N(CCc3ccccc3)C2=O)CC1,?,12.6µM*,?,?,19.3%,13.6%
CCS(=O)(=O)c1cccc(C(=O)Nc2ccc(-c3nc4ccccc4s3)c(O)c2)c1,.,.,.,5.5%,.,.
COc1ccc2oc(C(=O)Nc3ccccn3)c(C)c2c1,3.98µM*,.,?,0.601µM*,?,?
CC[C@]12c3[nH]c4ccc(Cl)cc4c3CCN1C(=O)[C@@H](CC(=O)NCc1cccc(C(F)(F)F)c1)C[C@@H]2C(=O)N1CCN(C(=O)c2ccco2)CC1,.,.,13µM*,.,.,1.6%
Fc1ccc2nc(Nc3ccccc3)sc2c1,2.24µM*,15.8µM*,?,7.57µM*,2.82µM*,?
Cc1cc(C)c2[nH]c(=O)c(C(c3nnnn3C(C)(C)C)N3CCN(C(=O)c4ccco4)CC3)cc2c1 (configuration not stated),-11.0%,-7.5%,?,-4.8%,-13.2%,0.8%
COc1ccc([N+](=O)[O-])cc1NC(=O)c1cc(C)c(C)o1,10.4%,-8.0%,12.6%,-0.3%,5.5%,13.1%
COc1ccc(NC(=O)CC2C(=O)N(c3ccc(C)cc3)C(=O)N2C2CCCC2)cc1 (configuration not stated),.,.,.,-2.2%,.,.
SMILES,Rab9 promoter act,SMN2 splice enh,ELG1 DNA repair,FLuc counter,NPC1 promoter act,ELG1 genotox
Cc1cc(C)c2c(N)c(C(=O)Nc3ccc([N+](=O)[O-])cc3)sc2n1,0.794µM*,.,?,-3.3%,0.501µM*,?
Cc1cc(C)n(-c2ccc(C(=O)NC3=NCCS3)cc2)n1,3.16µM*,?,?,15.1µM*,?,?
Cc1nc(-c2ccc(S(=O)(=O)NCC3CCN(C(=O)OC(C)(C)C)CC3)s2)cs1,-1.8%,.,20.6µM*,1.3%,-4.4%,-11.6%
Cc1ccc(C(=O)CNc2ccc(C)c(Cl)c2)cc1,10.1%,2.2%,?,?,12.8%,?
CCN(CC)c1ccc(NC(=O)Nc2cccc(C(C)=O)c2)cc1,.,16.1%,.,1.69µM*,.,.
c1ccc(-c2ccc(-c3nc(-c4cccnc4)no3)cc2)cc1,?,12.6µM*,?,1.35µM*,1.26µM*,2.31µM*
C(#Cc1ccccc1)Cn1nnc2ccccc21,?,22.5%,?,16.9µM*,?,?
COc1cccc(-c2ccc(SCC(=O)N3CCc4ccccc43)nn2)c1,-3.3%,25.1%,-3.9%,21.3µM*,-1.1%,1.0%
CCOc1ccc(-n2c(=O)c3c(C)c(C(=O)N(C)C)sc3n(CC(=O)Nc3c(C)cc(C)cc3C)c2=O)cc1,.,.,.,-4.2%,.,.
CC(C)(C)c1ccc(SCCc2ccccn2)cc1,3.16µM*,.,?,3.79µM*,2.24µM*,?
COc1ccc(-c2cc(=O)oc3cc(OCC(=O)N(C)C)ccc23)cc1,-37.3%,.,3.6%,-0.8%,-3.3%,1.6%
CC1CCN(c2nc3c(S(=O)(=O)c4cccc(Cl)c4)nnn3c3ccsc23)CC1,.,.,.,-7.3%,.,.
O=c1oc(CCCO)cc2ccc(C#Cc3cccnc3)cc12,.,.,?,.,.,13.1%
CN(C)C(=O)c1cn(-c2ccccc2)nc1-c1cc2ccccc2o1,-4.2%,-9.2%,0.0%,23.9µM*,-0.6%,-1.1%
Cc1cccn2cc(-c3ccc(Cl)cc3)nc12,1.26µM*,.,?,0.379µM*,?,2.06µM*
Clc1ccccc1N1CCN(c2ncnc3c2c(-c2ccccc2)cn3-c2ccccc2)CC1,.,.,.,-0.3%,.,.
COCc1c(C(=O)Nc2nc(C)cs2)oc2ccccc12,0.8%,14.5%,14.9%,?,-1.4%,-0.7%
O=C(N/N=C/c1ccccc1)c1c(O)c2ccccc2[nH]c1=O,1.41µM*,3.55µM*,?,?,1.78µM*,13.5%
CN(C(=O)Cn1nc(Cc2cccnc2)c2ccccc2c1=O)c1cccc(C(F)(F)F)c1,.,-14.3%,.,-1.2%,.,.
CCCCCn1c(=O)[nH]c2cc(C(=O)N3CCN(c4cccc(Cl)c4)CC3)ccc2c1=O,.,0.3%,.,4.4%,.,.
COC(=O)[C@@H](O)CC[C@@H](C)Cc1c(OC)c(OC)c(C)c(OC)c1OC,.,15.1%,.,.,.,.
COc1ccc(-n2nc(C(=O)NCC(=O)N3CCN(c4ccccn4)CC3)c3ccccc3c2=O)cc1,?,?,?,1.2µM*,?,1.6%
CCC(Oc1ccc(F)cc1)C(=O)Nc1nc(-c2ccc(F)cc2)ns1 (configuration not stated),.,-84.3%,.,-21.7%,.,.
Fc1ccccc1N1CCN(c2cnc3ccccc3n2)CC1,.,2.82µM*,.,2.13µM*,.,.
O=C(Nc1ccc([N+](=O)[O-])cc1)c1cn(-c2ccccc2)nc1-c1cc2ccccc2o1,-1.8%,2.1%,4.4%,4.0%,-1.3%,?
